Results taken from PubChem BioAssay AID2284085 (EPA ToxCast).
The source made the active and inactive calls. The calls were made as follows: active = hit-call score of the fitted dose curve at least 0.9, where 1 is the maximum; inactive = score below 0.9.

Target: human Fms (CSFR) (CSF1R) Receptor Tyrosine Kinase, CSF1R (gene 1436) (UniProt P07333)
Assay: ERF_FR_ENZ_hCSF1R: Eurofins (ERF) Enzymatic Radiometric [Km ATP] KinaseProfiler LeadHunter Assay for human Fms (CSFR) (CSF1R) Receptor Tyrosine Kinase
Protocol: ERF_FR_ENZ_hCSF1R is a biochemical, single-readout assay that uses extracted gene-proteins in a cell-free assay. Measurements were taken 0.25 hour after chemical dosing in a 96-well plate. See Fms (CSFR) Human RTK Kinase Enzymatic LANCE Assay [Km ATP], Cerep.ERF_FR_ENZ_hCSF1R is an assay component calculated from the ERF_FR_ENZ_hCSF1R assay. It is designed to measure enzyme activity using a type of enzyme reporter as detected by fluorescence intensity with LANCE technology.Data from the assay component ERF_FR_ENZ_hCSF1R was analyzed at the assay endpoint, ERF_FR_ENZ_hCSF1R, in the positive analysis fitting direction relative to DMSO as the negative control and baseline of activity. Using a type of enzyme reporter, loss-of-signal activity can be used to understand changes in enzymatic activity as they relate to gene CSF1R. To generalize the intended target to other relatable targets, this assay endpoint is annotated to the kinase intended target family, where the subfamily is receptor tyrosine kinase.
Fms (h) is incubated with 8 mM MOPS pH 7.0, 0.2 mM EDTA, 250 uM […], 10 mM MgAcetate and [g- 33P]-ATP (specific activity and concentration as required). The reaction is initiated by the addition of the Mg/ATP mix. After incubation for 40 minutes at room temperature, the reaction is stopped by the addition of phosphoric acid to a concentration of 0.5%. […]

human Fms (CSFR) (CSF1R) Receptor Tyrosine Kinase, CSF1R (gene 1436), sequence (P07333 whole entry, looked up): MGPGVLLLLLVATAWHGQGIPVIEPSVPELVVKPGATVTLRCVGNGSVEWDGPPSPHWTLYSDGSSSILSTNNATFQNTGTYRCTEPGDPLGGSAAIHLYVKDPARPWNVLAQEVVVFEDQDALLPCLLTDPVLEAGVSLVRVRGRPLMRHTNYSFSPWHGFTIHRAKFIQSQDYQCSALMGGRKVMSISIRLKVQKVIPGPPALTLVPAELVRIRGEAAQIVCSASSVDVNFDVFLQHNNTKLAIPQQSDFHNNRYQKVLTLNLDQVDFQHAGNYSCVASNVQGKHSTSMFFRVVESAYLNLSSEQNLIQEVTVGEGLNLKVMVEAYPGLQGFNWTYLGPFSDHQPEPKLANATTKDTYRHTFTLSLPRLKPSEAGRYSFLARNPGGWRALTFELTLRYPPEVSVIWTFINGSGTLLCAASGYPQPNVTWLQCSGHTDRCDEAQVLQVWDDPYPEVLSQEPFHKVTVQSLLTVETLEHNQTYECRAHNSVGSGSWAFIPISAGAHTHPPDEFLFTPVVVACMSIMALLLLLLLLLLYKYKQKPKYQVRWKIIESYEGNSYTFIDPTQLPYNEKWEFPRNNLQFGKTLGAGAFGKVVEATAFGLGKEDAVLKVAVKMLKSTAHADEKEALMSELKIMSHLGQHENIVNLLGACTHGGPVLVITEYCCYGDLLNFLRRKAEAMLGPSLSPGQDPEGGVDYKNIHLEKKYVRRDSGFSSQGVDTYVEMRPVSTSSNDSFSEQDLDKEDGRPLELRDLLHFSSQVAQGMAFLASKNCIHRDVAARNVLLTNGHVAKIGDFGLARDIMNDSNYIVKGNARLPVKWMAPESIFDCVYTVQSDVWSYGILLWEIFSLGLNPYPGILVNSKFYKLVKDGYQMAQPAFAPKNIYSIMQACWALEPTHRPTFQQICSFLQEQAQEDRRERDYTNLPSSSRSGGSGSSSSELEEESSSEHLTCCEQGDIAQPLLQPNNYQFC

SMILES | outcome
O=C(/C=C/c1ccc(O)cc1)CC(=O)/C=C/c1ccc(O)cc1 | inactive
